Consider ten compounds from PubChem BioAssay (NCI).

Common to all, as to assay: NCI-60 one-dose screen, 48 h (100 = growth as untreated, 0 = no growth, -100 = all killed)
Common to all, as to settings: 10 µM

The test system of assay [1] is RPMI-8226 leukemia.
Assay [2] relates to OVCAR-8 ovarian.
Assay [3] relates to OVCAR-5 ovarian.
Assay [4] concerns OVCAR-4 ovarian.
Assay [5] has as its system SK-OV-3 ovarian.
Assay [6] deals with IGROV1 ovarian.
Assay [7] concerns OVCAR-3 ovarian.
Assay [8] relates to HS 578T breast.
Assay [9] deals with NCI/ADR-RES ovarian.
Assay [10] relates to T-47D breast.
The test system of assay [11] is BT-549 breast.
Assay [12] relates to MDA-MB-435 melanoma.
The test system of assay [13] is SW-620 colon.
For assay [14], the system named is MCF7 breast.
The test system of assay [15] is HCT-116 colon.
Assay [16] concerns HCC-2998 colon.
Assay [17] concerns KM12 colon.

The panel holds about 83,000 compounds, 20% with a hit somewhere; the sample as a whole holds those more often.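 Negative percent growth values reflect cell death: -40 means 40% of the cells present at the start died, and -100 means all died.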 A number with no mark means an inactive call. Calls of active or inactive are those of the source. Rule for the calls: active = growth percent below 10; inactive = the rest.

As to `COc1ccc(-c2nnc(COc3ccc(NC(=O)Nc4ccccc4)cc3F)o2)cc1`, the growth is 51.3% in assay [1]; 96.1% in [2]; 114% in assay [3]; 75.7% in [4]; 99.1% in assay [5]; 99.2% in assay [6]. The growth is 2.7% (active) in assay [7]; 82% in assay [8]; 97.4% in assay [9]; 62.1% in assay [10]; 79.6% in assay [11]; 92.3% in [12]. The growth in assay [13] is 102%; in [14], 90.3%; in assay [15], 69.8%; in assay [16], 103%; in assay [17] it was 68.5%.

With `Cn1cnc([N+](=O)[O-])c1Sc1nnc(-c2ccccc2)c(-c2ccccc2)n1`, the growth is 43.8% in assay [1]; 102% in assay [2]; 93.6% in assay [3]; 73.9% in [4]; 120% in [5]; 72% in [6]. For the same compound, the growth was 51.3% in [7]; 106% in [8]; 82.3% in assay [9]; 9.12% (active) in [10]; 42.1% in assay [12]; 48% in assay [13]. Moreover, the growth in assay [14] was 61.9%; in assay [15], 32.8%; in assay [16], 96.8%; in [17] it was 92.5%.

In the case of `CCCCCCCCCCCCCCCCn1cc[n+](C)c1`, the growth in assay [1] is 15.8%; in assay [2], -53.7% (active); in assay [3], -67.5% (active); in assay [4], -54.8% (active); in [5] it was -33.8% (active); in [7], -24.8% (active). Further, the growth in assay [8] is -48.4% (active); in assay [9], 37.1%; in assay [10], -0.127% (active); in assay [11], -65.2% (active); in [12], -55.8% (active); in assay [13], -66.7% (active). Also, the growth is -79.9% (active) in assay [14], -87.2% (active) in [15], -94.4% (active) in assay [16] and -83.9% (active) in assay [17].

For `C=CCNC(=S)NN`, the growth is 74.2% in assay [1]; 71.2% in assay [2]; 69.7% in [3]; 96.8% in [4]; 98.4% in assay [5]; 45.3% in [6]. In addition, the growth in assay [7] was 96.5%; in assay [8] it was 89.5%; in assay [9], 82.7%; in assay [10] it was 50.5%; in [11], 99.2%; in assay [12], 95.4%. Also, the growth in [13] was 85.5%; in assay [14], 8.89% (active); in assay [15] it was 6.82% (active); in [16], 107%; in [17], 98.6%.

Turning to `COc1ccc(Cn2cc3c(c2-c2ccccc2)CC(C)(C)c2cnoc2-3)cc1`, the growth in assay [1] was 32.2%; in [2] it was 50.4%; in assay [3] it was 78%; in [4], 60.4%; in [5], 20%; in assay [6] it was 44.6%. The growth was 6.6% (active) in [7]; 9.84% (active) in assay [8]; 18.7% in assay [9]; 30.7% in assay [10]; 46.2% in assay [11]; -16.6% (active) in assay [12]. For the same compound, the growth is 13.6% in assay [13]; 17.1% in assay [14]; 22.9% in [15]; 77.4% in [16]; 29.1% in assay [17].

With `CCCCCCOc1ccc(/C=C/C(=O)c2ccc(B(O)O)cc2)cc1`, the growth in [1] was 46.2%; in assay [2] it was 81.2%; in assay [3], 77.3%; in assay [4], 64.6%; in assay [5], 87.3%; in [6], 64.7%. For the same compound, the growth is 97.1% in assay [7]; 60.3% in assay [8]; 77.4% in [9]; 73.9% in [10]; 35.2% in [11]; 77.1% in assay [12]. The growth in assay [13] is 96.8%; in [14], 57.5%; in [15], 55.6%; in assay [16] it was 95.6%; in assay [17] it was 85.4%.

For `CCCCn1c(=O)[nH]c2c(c1=O)C(c1ccc(Cl)cc1)c1c([nH]c(=O)n(CCCC)c1=O)N2`, the growth in assay [1] was 104%; in assay [2], 99.5%; in assay [3] it was 99.5%; in [4], 102%; in assay [5], 94.7%; in assay [6], 102%. For the same compound, the growth in assay [7] was 115%; in assay [8] it was 106%; in assay [9], 98.6%; in [10] it was 73.3%; in assay [11], 100%; in assay [12], 103%. The growth was 101% in [13]; 88.2% in [14]; 96.6% in assay [15]; 103% in [16]; 102% in assay [17].

Regarding `CC(C)(C)CC(C)(C)c1ccc(O)c(Cc2ccc(Cl)cc2Cl)c1`, the growth is -43.4% (active) in assay [2]; -86.5% (active) in assay [4]; -86.6% (active) in assay [5]; -82.8% (active) in [6]; -93.7% (active) in [7]; -23% (active) in [8]. In addition, the growth in assay [9] is -81.1% (active); in assay [10], -72.9% (active); in assay [11], -95.1% (active); in assay [12], -81.1% (active); in assay [13], -84.9% (active); in assay [14], -88.9% (active). In addition, the growth in assay [15] was -91.8% (active); in assay [16], -89.1% (active); in assay [17], -88.5% (active).

`CC1=CC2OC34COC3CC(OC(=O)C(F)(F)F)C4(C)C2(C)CC1` (stereo not given): the growth in assay [1] was 101%; in assay [2], 106%; in assay [3], 101%; in [4] it was 103%; in assay [5], 102%; in [6], 119%. Further, the growth in assay [7] was 118%; in [8], 97.7%; in assay [9], 105%; in assay [10], 94.2%; in assay [11], 95.9%; in [12] it was 101%. The growth was 103% in [13]; 93.7% in assay [14]; 96.6% in [15]; 98.3% in assay [16]; 105% in assay [17].

With `CCCCCCCCCCCCCCCC(=O)N1CCN(C)CC1`, the growth was 71% in assay [1]; 86.3% in assay [2]; 87.6% in [4]; 84.9% in assay [5]; 52.3% in assay [6]; 86.8% in assay [7]. Moreover, the growth is 90.1% in [8]; 90.3% in assay [9]; 74.3% in assay [10]; 83.1% in [11]; 59.8% in assay [12]; 90% in [13]. The growth in [14] was 85%; in assay [15], 57.3%; in assay [16] it was 81.8%; in assay [17], 76.2%.
